Measurements reported in PubChem BioAssay AID1159580 (chemical genetic matrix, 2015).
Several values for one entry are separate records, joined by “and”; a condition that tells them apart may be missing. Identical values can stand only once. In all, about 5,500 compounds went through this assay and about 2,000 (36%) were called active. Another 18% or so got no clear call; they are omitted. Rule as the data show it: active = normalized growth mostly below about 0.91 (no sharp cut-off); inconclusive = no clear call, values can overlap the other calls; inactive = mostly above about 0.92. The list shows a part of the results.

Test: chemical genetic growth profiling, strain panel (AID 1159580);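 also: tested at 20 µM; growth read once vehicle control cultures reached saturation at 30 °C; 1 = growth at the plate median or of vehicle wells; lower values mean less growth of the strain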
Details: S. cerevisiae deletion strains, growth OD

Measured: normalized growth

Cc1ccsc1/C=C/C1=NCCCN1C
inactive: locus YAL013W, strain DEP1, hits give low values 1.01 | locus YAL021C, strain ccr4, hits give low values 1 | locus YAL026C, strain drs2, hits give low values 0.996 | locus YAL030W, strain snc1, hits give low values 0.996 | locus YBL061C, strain skt5, hits give low values 0.984 | locus YBR009C, strain hhf1, hits give low values 1 | locus YBR021W, strain FUR4, hits give low values 1.02 | locus YBR023C, strain chs3, hits give low values 0.984 | locus YBR171W, strain sec66, hits give low values 0.99 | locus YBR229C, strain ROT2, hits give low values 1.01 | locus YBR231C, strain swc5, hits give low values 1.07 | locus YBR279W, strain paf1, hits give low values 0.992 | locus YCL011C, strain gbp2, hits give low values 0.982 | locus YCL016C, strain dcc1, hits give low values 0.996 | locus YCL029C, strain bik1, hits give low values 0.969 | locus YCL061C, strain MRC1, hits give low values 0.992 | locus YCL069W, strain vba3, hits give low values 0.986 | locus YCR088W, strain abp1, hits give low values 0.993 | locus YDL005C, strain med2, hits give low values 0.983 | locus YDL035C, strain GPR1, hits give low values 1.02 | locus YDL040C, strain nat1, hits give low values 0.985 | locus YDL074C, strain BRE1, hits give low values 0.995 | locus YDL101C, strain DUN1, hits give low values 0.991 | locus YDL134C, strain PPH21, hits give low values 1.02 | locus YDL185W, strain tfp1, hits give low values 0.938 | locus YDL192W, strain arf1, hits give low values 0.972 | locus YDR001C, strain nth1, hits give low values 0.996 | locus YDR069C, strain doa4, hits give low values 0.993 | locus YDR101C, strain arx1, hits give low values 0.965 | locus YDR137W, strain rgp1, hits give low values 0.941 | locus YDR150W, strain NUM1, hits give low values 0.998 | locus YDR159W, strain sac3, hits give low values 0.998 | locus YDR162C, strain NBP2, hits give low values 1.01 | locus YDR195W, strain ref2 1.01 | locus YDR297W, strain sur2, hits give low values 1 | locus YDR318W, strain mcm21, hits give low values 0.972 | locus YDR334W, strain swr1, hits give low values 0.986 | locus YDR335W, strain msn5, hits give low values 0.991 | locus YDR388W, hits give low values 0.98 | locus YDR392W, strain spt3, hits give low values 0.992 | locus YDR502C, strain sam2, hits give low values 1 | locus YEL003W, strain gim4, hits give low values 0.996 | locus YEL037C, strain rad23, hits give low values 0.995 | locus YEL061C, strain CIN8 (second series), hits give low values 0.992 | locus YEL061C, strain CIN8, hits give low values 1 | locus YER015W, strain faa2, hits give low values 0.971 | locus YER016W, strain bim1, hits give low values 0.982 | locus YER110C, hits give low values 0.982 | locus YER111C, strain swi4, hits give low values 0.989 | locus YER155C, strain BEM2 (second series), hits give low values 1 | locus YER155C, strain BEM2, hits give low values 0.988 | locus YER167W, strain BCK2, hits give low values 1.01 | locus YFR010W, strain ubp6, hits give low values 0.992 | locus YGL078C, strain dbp3, hits give low values 0.984 | locus YGL086W, strain mad1, hits give low values 1.01 | locus YGL167C, strain pmr1, hits give low values 0.987 | locus YGL173C, strain kem1, hits give low values 0.987 | locus YGL227W, strain vid30, hits give low values 0.991 | locus YGL240W, strain doc1, hits give low values 1 | locus YGL248W, strain PDE1, hits give low values 1.02 | locus YGL253W, strain hxk2, hits give low values 0.995 | locus YGR078C, strain PAC10, hits give low values 1 | locus YGR135W, strain pre9, hits give low values 1.01 | locus YGR229C, strain SMI1, hits give low values 1.03 | locus YGR252W, strain gcn5, hits give low values 1.06 | locus YHR013C, strain ard1, hits give low values 0.978 | locus YHR027C, strain rpn1, hits give low values 0.982 | locus YHR030C, strain SLT2, hits give low values 1 and 0.986 | locus YHR079C, strain IRE1 (second series), hits give low values 0.963 | locus YHR079C, strain IRE1, hits give low values 0.974 | locus YHR094C, strain hxt1, hits give low values 0.956 | locus YHR129C, strain ARP1, hits give low values 1 | locus YHR142W, strain chs7, hits give low values 0.997 | locus YHR200W, strain rpn10, hits give low values 0.984 | locus YIL066C, strain RNR3, hits give low values 0.998 | locus YIL073C, strain SPO22, hits give low values 0.91 | locus YIL125W, strain kgd1, hits give low values 0.984 | locus YIR030C, strain dcg1, hits give low values 0.976 | locus YJL092W, strain hpr5, hits give low values 0.993 | locus YJL095W, strain BCK1 (second series), hits give low values 0.991 | locus YJL095W, strain BCK1, hits give low values 0.988 and 1 | locus YJL115W, strain asf1, hits give low values 0.99 | locus YJL129C, strain trk1, hits give low values 0.985 | locus YJL134W, strain LCB3, hits give low values 1 | locus YJL154C, strain vps35, hits give low values 0.984 | locus YJL164C, strain tpk1, hits give low values 0.99 | locus YJL166W, strain qcr8, hits give low values 0.994 | locus YJL168C, strain set2, hits give low values 0.984 | locus YJL187C, strain SWE1 (second series), hits give low values 0.99 | locus YJL187C, strain SWE1, hits give low values 0.997 | locus YJR043C, strain POL32, hits give low values 1.01 | locus YJR066W, strain TOR1, hits give low values 0.967
